Calls of active or inactive are those of the source.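 Rule for the calls, unless noted: active = inhibition at or above 50% at 10 µM; inactive = inhibition below 50%.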
Key:
[1] = inhibitors of TNFa-induced NFkB p65 translocation, primary screen, imaging, HUVEC, MLSMR starter and 10KST1 sets (AID 438;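 active = inhibition above 20% together with a positive visual image hit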;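 note: compound added about 3h40 before a 20 min TNFalpha stimulation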;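 for inhibition: signal is the nuclear over cytoplasmic p65 intensity ratio per well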); details: HUVEC TNFa-induced p65 nuclear translocation; cell count: measured here: nuclei count (cytotoxicity indicator), at 2.08 µM; inhibition: at 2 µM, stronger effect = higher value, 0% TNFa-plus-vehicle, 100% no-TNFa wells
[2] = reduction of polyQ htt aggregates in cells – imaging, exon1htt(103Q)mCFP cells, high-content imaging, primary screen (AID 483;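 active = visual image review flags a hit and inhibition of aggregation exceeds 20%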;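 note: compound exposure lasted 3 days before fixation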;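 for nuclei count: percent of the per-plate median nuclei count of sample wells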); details: exon1htt(103Q)mCFP cell line, aggregate imaging, at 2 µM; inhibition of aggregation: stronger effect = higher value; nuclei count: measured here: cell count, toxicity
[3] = endothelial E-selectin expression blockers – imaging, HUVEC, immunofluorescence, MLSMR starter and 10KST1 sets, primary screen (AID 487;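 active = visually confirmed hit in the image check and inhibition above 20%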;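 for inhibition: signal is fraction of cell area covered by stained E-selectin grains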;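 for nuclei count: 100% = median nuclei count of all wells on the same plate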); details: HUVEC TNFalpha-induced E-selectin immunofluorescence imaging, at 2 µM; inhibition: stronger effect = higher value; nuclei count: measured here: cell number, toxicity
[4] = target: Voltage-gated potassium channel subunit beta-2 (Rattus norvegicus) (UniProt P62483); experiment: inhibitors of rat Kvbeta2 reductase activity – biochemical, NADPH fluorescence, primary screen (AID 622;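 active = fluorescence slope higher than the sample average by over 3 SD, cut at about -0.22 in these data, passing the limit was not always enough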;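 note: slope of raw intensity against log time taken from 70 to 1610 s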); details: recombinant KvBeta, 4-cyanobenzaldehyde reduction, at 10 µM, stronger effect = higher value
[5] = target: Voltage-gated potassium channel subunit beta-2 (Rattus norvegicus) (UniProt P62483); experiment: enhancers of rat Kvbeta2 NADPH turnover – biochemical, NADPH fluorescence, primary screen (AID 623;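 active = NADPH fluorescence slope more negative than the mean of all samples by about 3 SD, 99.7% confidence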;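 note: fluorescence intensity change per second fitted from 20 to 320 s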); details: Recombinant KvBeta, NADPH fluorescence decrease slope, 10 min; at 10 µM; stronger effect = lower value
[6] = target: Alpha-2C adrenergic receptor (Homo sapiens) (UniProt P18825); experiment: compounds altering alpha2C-coupled GIRK flux – cell-based, HEK293 alpha2C/GIRK1/2, thallium flux, primary screen (AID 624;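 active = fluorescence slope after compound addition differing from the mean of all screened samples at 99.7% confidence, in either direction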;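 note: slope of fluorescence ratio to pre-addition baseline per second over 15 to 24 s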); details: thallium flux BTC fluorescence, at 10 µM, actives lie on both sides
[7] = blockers of RIG-like receptor reporter activation – cell-based, Sendai virus stimulus, luciferase, 10K MLSCN set, TLR/RLR signaling modifier project, primary screen (AID 602276); details: HEK293 RL24 IRF3 luciferase reporter, at 10 µM, stronger effect = higher value;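 note: firefly luciferase from ISG56 promoter only with Renilla not read in this screen; 0% = Sendai virus plus DMSO and 100% = medium plus DMSO without virus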
[8] = TLR3 IRF3 reporter activation blockers – cell-based, poly I:C stimulus, luciferase, 10K MLSCN set, primary screen (AID 602277;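 active = inhibition of the reporter signal at or above 50%; inactive = inhibition below 50%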); details: HEK293-TLR3 RL24 IRF3 luciferase reporter, at 10 µM, stronger effect = higher value

Voltage-gated potassium channel subunit beta-2 (Rattus norvegicus), sequence (P62483 whole entry, looked up): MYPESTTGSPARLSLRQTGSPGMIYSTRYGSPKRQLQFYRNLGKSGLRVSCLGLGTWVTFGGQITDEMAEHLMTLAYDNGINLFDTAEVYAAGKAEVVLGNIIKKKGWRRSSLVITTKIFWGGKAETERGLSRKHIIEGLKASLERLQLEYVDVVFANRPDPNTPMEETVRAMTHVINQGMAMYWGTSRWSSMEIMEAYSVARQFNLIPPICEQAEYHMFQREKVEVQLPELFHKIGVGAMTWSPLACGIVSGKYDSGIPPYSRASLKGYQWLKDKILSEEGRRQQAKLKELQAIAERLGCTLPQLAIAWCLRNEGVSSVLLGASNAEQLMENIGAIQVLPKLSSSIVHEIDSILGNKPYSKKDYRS
Alpha-2C adrenergic receptor (Homo sapiens), sequence (P18825 whole entry, looked up): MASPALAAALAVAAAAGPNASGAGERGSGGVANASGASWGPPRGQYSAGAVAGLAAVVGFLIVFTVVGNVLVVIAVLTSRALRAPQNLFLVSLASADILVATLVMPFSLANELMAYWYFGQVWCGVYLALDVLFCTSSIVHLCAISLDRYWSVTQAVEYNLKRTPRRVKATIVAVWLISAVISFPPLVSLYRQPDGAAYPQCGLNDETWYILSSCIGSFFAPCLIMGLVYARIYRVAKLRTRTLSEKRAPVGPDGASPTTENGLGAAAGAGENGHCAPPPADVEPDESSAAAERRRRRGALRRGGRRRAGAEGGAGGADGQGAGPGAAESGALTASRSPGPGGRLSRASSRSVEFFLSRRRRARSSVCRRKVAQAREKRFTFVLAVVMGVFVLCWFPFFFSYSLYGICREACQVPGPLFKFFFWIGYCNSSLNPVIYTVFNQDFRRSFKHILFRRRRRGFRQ

SMILES	cell count [1]	inhibition [1]	inhibition of aggregation [2]	nuclei count [2]	inhibition [3]	nuclei count [3]	fluorescence slope [4]	NADPH fluorescence slope [5]	slope [6]	inhibition [7]	inhibition [8]
O=C(NCc1ccc2c(c1)OCO2)c1ccccn1	345	-2% (inactive)	18.9% (inactive)	100%	5.4% (inactive)	122%	-0.375 (inactive)	4.1e-05 (inactive)	0.00534 (inactive)	-23.2% (inactive)	-28.1% (inactive)
Cn1c(=O)c2[nH]c(NCC3CCCO3)nc2n(-c2ccccc2)c1=O (stereo not drawn)	359	-0.4% (inactive)	-11.4% (inactive)	108%	-80% (inactive)	116%	-0.407 (inactive)	-7.1e-05 (inactive)	0.00463 (inactive)	14% (inactive)	32.3% (inactive)
O=C(CSc1nnc2scc(-c3ccccc3)n12)Nc1nsc(-c2ccccc2)n1	673	-14.1% (inactive)	2.8% (inactive)	107%	34.5% (inactive)	97.5%	-0.381 (inactive)	1.4e-05 (inactive)	0.00626 (inactive)	9.78% (inactive)	-32.6% (inactive)
COC(=O)c1cn(C(=O)c2ccc(Br)o2)c2ccccc12	309	-12.5% (inactive)	17.4% (inactive)	97.7%	-179% (inactive)	101%	-0.33 (inactive)	-2.6e-05 (inactive)	0.00583 (inactive)	0.625% (inactive)	18% (inactive)
Cn1c(=O)c2c(nc(CN3CCCCC3)n2CCc2ccccc2)n(C)c1=O	363	-1% (inactive)	-29.9% (inactive)	79%	-3.5% (inactive)	158%	-0.572 (inactive)	-1.3e-05 (inactive)	0.00323 (inactive)	-6.67% (inactive)	-8.47% (inactive)
CN1/C(=C\C(=O)C(F)F)C(C)(C)c2ccccc21	296	3.5% (inactive)	-24% (inactive)	104%	17.2% (inactive)	116%	-0.504 (inactive)	1.6e-05 (inactive)	0.00399 (inactive)	20.8% (inactive)	17.4% (inactive)
O=C(CSc1ncnc2ccccc12)NCCCO	458	-11% (inactive)	-1.4% (inactive)	104%	7.4% (inactive)	101%	-0.628 (inactive)	8.9e-06 (inactive)	0.00699 (inactive)	15.3% (inactive)	26.4% (inactive)
CCN(CC)CCN1C(=O)C(O)=C(C(=O)c2cccs2)C1c1ccc(C)o1 (stereo not drawn)	343	12.4% (inactive)	-10.4% (inactive)	91.9%	-153% (inactive)	111%	-0.411 (inactive)	-3.6e-05 (inactive)	0.00478 (inactive)	2.4% (inactive)	-5.17% (inactive)
O=C(COc1ccccc1)N1CCN(C(=O)c2cccc(F)c2)CC1	725	1% (inactive)	-0.2% (inactive)	111%	7.6% (inactive)	97.2%	-0.447 (inactive)	-3.8e-05 (inactive)	0.00634 (inactive)	8.19% (inactive)	29.6% (inactive)
CCCOC(=O)CSc1nc(N)c(C#N)c(CC)c1C#N	377	3.3% (inactive)	18% (inactive)	97.7%	-97.1% (inactive)	113%	-0.532 (inactive)	-2.3e-05 (inactive)	0.00456 (inactive)	-7.11% (inactive)	-13.9% (inactive)
CCOC(=O)Cc1nnc2c(Nc3ccc(C)cc3)nc3nonc3n12	352	1% (inactive)	15% (inactive)	87.3%	6.7% (inactive)	83%	-0.612 (inactive)	-1.4e-05 (inactive)	0.00447 (inactive)	23.5% (inactive)	34.9% (inactive)
CCc1c(C(=O)NCCc2ccc(OC)c(OC)c2)[nH]c(C)c1C(C)=O	274	2.4% (inactive)	-21.3% (inactive)	107%	5.2% (inactive)	93.4%	-0.34 (inactive)	-1.2e-05 (inactive)	0.00669 (inactive)	17.6% (inactive)	16.1% (inactive)
O=C(Nc1cccc(O)c1)c1ccccc1	474	18.5% (inactive)	6% (inactive)	98.6%	-32.9% (inactive)	102%	-0.521 (inactive)	5e-06 (inactive)	0.00606 (inactive)	-19.1% (inactive)	-29.4% (inactive)
O=S(=O)(NC1CCCC1)c1ccccc1Cl	739	-7.3% (inactive)	-2.5% (inactive)	111%	-21.2% (inactive)	116%	-0.455 (inactive)	-3.7e-05 (inactive)	0.00495 (inactive)	7.42% (inactive)	15.4% (inactive)
CCOC(=O)c1cc2c(=O)n3cccc(C)c3nc2n(CC2CCCO2)c1=NC(C)=O (stereo not drawn)	435	28.2% (inactive)	-1.4% (inactive)	117%	-17.2% (inactive)	114%	-0.295 (inactive)	-2.5e-05 (inactive)	0.00401 (inactive)	3.59% (inactive)	8.19% (inactive)
Cc1nn(-c2ccc(F)cc2)c2c1cc(C#N)c1nc3ccccc3n12	664	9.6% (inactive)	29.9% (inactive)	69.3%	2.3% (inactive)	102%	-0.000912 (active)	1.1e-05 (inactive)	0.00318 (inactive)	9.91% (inactive)	23.6% (inactive)
C=CCOc1ccccc1/C=c1\sc2nc(=O)c(C)nn2c1=O	704	-11.1% (inactive)	7.5% (inactive)	100%	-31.3% (inactive)	106%	-0.362 (inactive)	1.8e-05 (inactive)	0.0042 (inactive)	15.6% (inactive)	26.5% (inactive)
COC(=O)c1cc(OC)c(OC)cc1NC(=O)c1ccc(Br)o1	296	-7.2% (inactive)	-7.5% (inactive)	95.4%	-91.3% (inactive)	103%	-0.312 (inactive)	-4.6e-05 (inactive)	0.00764 (inactive)	2.63% (inactive)	-5.12% (inactive)
O=C(c1ccc(Br)o1)N1CCN(c2ccc3nnc(-c4ccccc4)n3n2)CC1	634	-0.5% (inactive)	3% (inactive)	80.7%	-91.9% (inactive)	120%	-0.602 (inactive)	-3.4e-05 (inactive)	0.00664 (inactive)	-4.83% (inactive)	-337% (inactive)
O=C(CCS(=O)(=O)c1cc(Br)cc2c1N(C(=O)C1CC1)CC2)NCC1CCCO1 (stereo not drawn)	415	-0.6% (inactive)	-16.1% (inactive)	105%	-15.8% (inactive)	85.8%	-0.314 (inactive)	-1.2e-05 (inactive)	0.00703 (inactive)	12.5% (inactive)	-10.9% (inactive)
O=C(Nc1ccccc1)C1=C(O)CC(c2ccoc2)CC1=Nc1ccccc1 (stereo not drawn)	321	-2.1% (inactive)	7.8% (inactive)	94.4%	-80.4% (inactive)	121%	-0.422 (inactive)	-5.7e-05 (inactive)	0.00565 (inactive)	4% (inactive)	16.9% (inactive)
O=C1CCCc2nc(N3CCCCC3)sc21	629	-15.2% (inactive)	-20.4% (inactive)	108%	-13.1% (inactive)	86.9%	-0.424 (inactive)	-4.5e-05 (inactive)	0.00423 (inactive)	-57.2% (inactive)	-85.2% (inactive)
CC(NC(=O)COc1ccc(Br)cc1)C(=O)O (stereo not drawn)	434	6% (inactive)	4.7% (inactive)	100%	-149% (inactive)	136%	-0.439 (inactive)	-1.3e-05 (inactive)	0.00364 (inactive)	10.1% (inactive)	24.7% (inactive)
COc1ccc(C(=O)NCCc2nnc(SCc3nc4ccccc4c(=O)[nH]3)n2C)cc1	357	-6.6% (inactive)	-8.1% (inactive)	101%	-85.5% (inactive)	112%	-0.501 (inactive)	-3.6e-05 (inactive)	0.00496 (inactive)	18.2% (inactive)	18.8% (inactive)
O=C(Nc1ccc(S(=O)(=O)Nc2ccc(Cl)cc2)cc1)C1CCCO1 (stereo not drawn)	629	-6.5% (inactive)	3.9% (inactive)	104%	7.3% (inactive)	101%	-0.415 (inactive)	-4.8e-05 (inactive)	0.0052 (inactive)	14.5% (inactive)	-12.8% (inactive)
CCCn1nc(CC(=O)O)c2ccccc2c1=O	468	-12.3% (inactive)	18.8% (inactive)	123%	-10.6% (inactive)	119%	-0.426 (inactive)	-3.1e-05 (inactive)	0.00533 (inactive)	16.7% (inactive)	16.8% (inactive)
O=C(Nc1ccc(N2CCOCC2)c(Cl)c1)c1ccc(Br)o1	708	8.2% (inactive)	4.4% (inactive)	103%	-109% (inactive)	104%	-0.497 (inactive)	-0.000111 (inactive)	0.00715 (inactive)	-54.1% (inactive)	-162% (inactive)
CSc1nc(C)c(C(=O)Nc2ccccc2)c(C)c1C#N	761	-11.2% (inactive)	-5.9% (inactive)	103%	-40.9% (inactive)	118%	-0.483 (inactive)	-2.5e-05 (inactive)	0.00491 (inactive)	16.8% (inactive)	18.5% (inactive)
